High-throughput results: PubChem, National Center for Advancing Translational Sciences (NCATS)
HTT aggregate = reduces HttQ103-GFP aggregates in PC12 cells. 1.1% of 220,000 active. Potency, µM (top dose mostly 46.1 µM), inactives show at the top dose activity change, negative = inhibition, actives largely listed as inhibitors. PC12 HttQ103-GFP aggregates, Acumen cytometry, 40 h; also: potency is read from the fitted curve at half-maximal effect; % is scaled to controls: 0 for no effect and ±100 for the full control effect; nearly all actives have a fitted effect of over 60% in size
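Multiplexed with ATP-based cell death, this channel scores GFP aggregates in PC12 cells expressing inducible HTTex1-Q103-GFP. Induction used 100 nM tebufenozide; compounds were tested in concentration series.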
HTT ATP protect = Huntington cell model cytoprotection by ATP luminescence; PC12 HTT-Q103 induced, cytoprotection, ATP luminescence, 40 h; Potency, µM (doses to about 56.4 µM), for inactives: cytoprotection (ATP increase), hits mostly activators; AID 1471; 0.14% of 230,000 active; also: potency is read from the fitted curve at half-maximal effect; % of control where 0% means no effect; nearly all actives have a fitted effect of over 45% in size
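PC12 cells stably carrying ecdysone-inducible Htt exon 1 (Q103)–GFP were induced with 100 nM tebufenozide (final) alongside library compounds in a dose series. Cytoprotection was scored as retained ATP by ATPlite luminescence.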
CBFb-RUNX1 inh = blocks binding between human CBF-beta and RUNX1; Potency, µM (titrated, usually from 59.8 µM), for inactives: at the highest dose activity, negative = inhibition, most hits filed as inhibitors; 230,000 tested, under 10 active; AlphaScreen CBFb-His/RUNX1-biotin binding, biochemical; Q01196+Q13951; also: % of control where 0% means no effect
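Proteins preincubated together for 20 min at RT before compound addition; 15 min later, nickel and streptavidin beads were added and left 90 min prior to AlphaScreen measurement.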
ALDH1A1 inh = ALDH1A1 (human) enzyme inhibition; Purified ALDH1A1, NADH fluorescence, propionaldehyde substrate; Potency, µM (highest dose often 75.3 µM), without a hit: at the top dose activity, negative = inhibition, most hits filed as inhibitors; 7.3% of 220,000 active; AID 1030; active = well fitted inhibition curve with a large enough effect, not every such curve was filed as active; inconclusive = small, poorly fitted or top-dose-only effect, or another doubt; inactive = no such curve, though single readings can be large or run the other way;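 also: potency is read from the fitted curve at half-maximal effect; plate controls were no enzyme wells and a reference inhibitor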
Target sequence (P00352 whole entry, looked up): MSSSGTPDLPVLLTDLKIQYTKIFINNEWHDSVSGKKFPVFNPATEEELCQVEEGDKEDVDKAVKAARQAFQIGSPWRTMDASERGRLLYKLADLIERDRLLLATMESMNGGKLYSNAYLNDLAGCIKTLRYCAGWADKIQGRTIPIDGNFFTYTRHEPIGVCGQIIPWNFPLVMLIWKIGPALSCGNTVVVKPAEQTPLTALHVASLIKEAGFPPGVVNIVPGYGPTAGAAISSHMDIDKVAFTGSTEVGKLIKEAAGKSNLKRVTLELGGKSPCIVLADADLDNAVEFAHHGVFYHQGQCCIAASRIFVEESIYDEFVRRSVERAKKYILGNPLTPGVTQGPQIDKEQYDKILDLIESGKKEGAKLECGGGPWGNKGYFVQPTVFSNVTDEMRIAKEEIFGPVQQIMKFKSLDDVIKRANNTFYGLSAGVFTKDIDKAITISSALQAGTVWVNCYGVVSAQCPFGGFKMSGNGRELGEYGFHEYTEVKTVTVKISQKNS
HPGD inh = inhibitors of human 15-hydroxyprostaglandin dehydrogenase (HPGD). Potency, µM, for inactives: at the top dose activity change, negative = inhibition, hits mostly inhibitors. P15428. purified HPGD, NADH fluorescence kinetic, PGE2 substrate. 4.3% of 150,000 active; active = well fitted inhibition curve with a large enough effect, not every such curve was filed as active; inconclusive = small, poorly fitted or top-dose-only effect, or another doubt; inactive = no such curve, though single readings can be large or run the other way; also: potency is read from the fitted curve at half-maximal effect; % is scaled to controls: 0 for no effect and ±100 for the full control effect
Target sequence (P15428 whole entry, looked up): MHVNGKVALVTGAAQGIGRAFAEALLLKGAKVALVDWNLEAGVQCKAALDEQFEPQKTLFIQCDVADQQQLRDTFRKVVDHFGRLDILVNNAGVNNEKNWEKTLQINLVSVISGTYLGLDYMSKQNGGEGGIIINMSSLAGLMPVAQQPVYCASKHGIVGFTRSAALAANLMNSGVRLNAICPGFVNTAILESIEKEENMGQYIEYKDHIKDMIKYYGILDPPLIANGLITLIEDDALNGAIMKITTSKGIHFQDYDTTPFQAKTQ
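NADH formation kinetics: reaction with 30 uM PGE2 and 1 mM NAD+ (final), 20 nM enzyme, Tris-HCl pH 8 with Tween 20, after 15 min compound preincubation at room temperature. Fluorescence change, last versus first of five reads.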
JMJD2E inh = inhibitors of human JMJD2E histone demethylase; JMJD2E catalytic domain, FDH-coupled NADH fluorescence (FDH is formaldehyde dehydrogenase); AID 2147; Potency, µM (series often up to 57.1 µM), for inactives: top-dose activity change, negative = inhibition, actives largely listed as inhibitors; 1.6% of 230,000 active; active = well fitted inhibition curve with a large enough effect, not every such curve was filed as active; inconclusive = small, poorly fitted or top-dose-only effect, or another doubt; inactive = no such curve, though single readings can be large or run the other way;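 also: potency is read from the fitted curve at half-maximal effect; 0% = wells with enzyme and -100% = buffer wells without enzyme; nearly all actives have a fitted effect of over 50% in size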
Active calls of the source: *; [ ] = another dose, or the depositor's remark. Shown are actives, neighbours in structure and some others; about 9.8% of the full set was active somewhere. Unless noted, calls follow the shape of the dose curve; as a rule, active = well fitted curve in the direction sought with a large enough effect; inconclusive = small, poorly fitted or top-dose-only effect, or another doubt; inactive = no such curve, though single readings can be large; an effect the other way counts as inactive or inconclusive.

Results for Cc1csc(NC(=O)c2cc3c(s2)CCC3)n1 ?
HTT aggregate: -4.9%; HTT ATP protect: -78.7%[10 µM]; CBFb-RUNX1 inh: 3.4%; ALDH1A1 inh: inconclusive; HPGD inh: 7.94µM*; JMJD2E inh: -4.8%

What do the screens show for `NNC(=O)c1ccc(COc2cccc3cccnc23)cc1`?
HTT aggregate: -3.8%; HTT ATP protect: 16.6%[10 µM]; CBFb-RUNX1 inh: -21.3%; ALDH1A1 inh: 14.1µM*; JMJD2E inh: inconclusive

What do the screens show for `Cc1ccc(NC(=O)c2cnccn2)cc1`?
HTT aggregate: 9.0%; HTT ATP protect: -49.1%; CBFb-RUNX1 inh: 5.4%; ALDH1A1 inh: -1.6%; JMJD2E inh: 5.8%

What do the screens show for `COc1ccc(CCCC(=O)NC2CCCCC2C)c(C)c1` (stereo not drawn)?
HTT aggregate: -13.6%; HTT ATP protect: 7.2%; CBFb-RUNX1 inh: 6.6%; ALDH1A1 inh: 15.8µM*; HPGD inh: 3.55µM*; JMJD2E inh: -1.4%

How did Cc1cc(NC(=O)CN2CC3CC(C2)c2cccc(=O)n2C3)nc2c1c(=O)oc1ccccc12 (stereo not drawn) do in these assays?
HTT aggregate: -9.4%; HTT ATP protect: 5.3%; CBFb-RUNX1 inh: 5.7%; ALDH1A1 inh: 28.2µM*; HPGD inh: -0.3%; JMJD2E inh: 7.5%

What do the screens show for `COCCNC(=O)c1cc(-c2ccccc2OC)on1`?
HTT aggregate: -6.1%; HTT ATP protect: -42.3%; CBFb-RUNX1 inh: -8.6%; ALDH1A1 inh: inconclusive; HPGD inh: inconclusive; JMJD2E inh: inconclusive

Results for CC(=O)N1CCC[C@@]2(CCN(C(=O)Nc3cccc(C#N)c3)C2)C1 ?
HTT ATP protect: -5.4%; ALDH1A1 inh: 15.8%; HPGD inh: -0.6%

What do the screens show for `O=C(N/N=C/c1ccc(Sc2nc3ccccc3s2)c([N+](=O)[O-])c1)c1ccccn1`?
HTT aggregate: -1.4%; HTT ATP protect: -31.6%; CBFb-RUNX1 inh: -4.2%; ALDH1A1 inh: -1.9%; HPGD inh: -13.4%; JMJD2E inh: -9.1%

How did CCN(CC)c1ccc(N=Cc2ccc([N+](=O)[O-])o2)cc1 do in these assays?
HTT aggregate: 14.1µM*; HTT ATP protect: 2.7%[10 µM]; CBFb-RUNX1 inh: inconclusive; ALDH1A1 inh: inconclusive; HPGD inh: -10.9%; JMJD2E inh: 2.82µM*

What do the screens show for `COc1ccccc1Oc1ccc(N/C=C/C(=O)C(C)(C)C)cc1`?
HTT aggregate: -1.8%[9.22 µM]; HTT ATP protect: -13.5%[10 µM]; CBFb-RUNX1 inh: 0.8%; ALDH1A1 inh: -14.8%; JMJD2E inh: -6.6%

Results for CN(C)c1ccc(P(=O)(OCc2ccccc2)C(O)c2ccncc2)cc1 (stereo not drawn) ?
HTT aggregate: 12.6%; HTT ATP protect: -11.3%[0.074 µM]; CBFb-RUNX1 inh: 2.3%; ALDH1A1 inh: inconclusive; HPGD inh: -8.0%; JMJD2E inh: 20µM*

Results for O=C(NCC1CCCO1)Nc1cc(Cl)cc(Cl)c1 (stereo not drawn) ?
HTT aggregate: -8.4%; HTT ATP protect: -43.5%; CBFb-RUNX1 inh: 6.2%; ALDH1A1 inh: 1.9%; JMJD2E inh: -4.6%

Results for CCN(/N=C/c1ccc(Cl)cc1)c1cc(=O)n(C)c(=O)[nH]1 ?
HTT aggregate: 11.7%; HTT ATP protect: 15.1%[10 µM]; CBFb-RUNX1 inh: 2.0%; ALDH1A1 inh: inconclusive; HPGD inh: 28.2µM*; JMJD2E inh: -8.2%

What do the screens show for `CCOc1cc(CNc2ccc(O)cc2)ccc1OCc1ccc(Cl)cc1Cl`?
HTT aggregate: 16.3%; HTT ATP protect: -17.6%[10 µM]; CBFb-RUNX1 inh: -0.3%; ALDH1A1 inh: inconclusive; HPGD inh: -7.2%; JMJD2E inh: 4.47µM*

What do the screens show for `Cc1ccnc(SCc2cc(=O)c(OC(=O)c3ccco3)co2)n1`?
HTT aggregate: 21.3%; HTT ATP protect: 22.2%[10 µM]; CBFb-RUNX1 inh: 2.5%; ALDH1A1 inh: 6.4%; HPGD inh: -4.9%; JMJD2E inh: -2.3%

How did COC(=O)c1c(S(=O)(=O)NCc2ccccc2)sc(C(=O)O)c1C do in these assays?
HTT aggregate: -0.3%; HTT ATP protect: 15.8%; CBFb-RUNX1 inh: -14.7%; ALDH1A1 inh: inconclusive; HPGD inh: -6.6%; JMJD2E inh: -2.5%

What do the screens show for `Cn1c(=O)cc(SCC(=O)N2CCCC2)c2ccc(Cl)cc21`?
HTT aggregate: -3.1%; HTT ATP protect: -15.1%; CBFb-RUNX1 inh: -0.7%; ALDH1A1 inh: inconclusive; HPGD inh: 14.1µM*; JMJD2E inh: -1.7%

Results for O=C(c1ccco1)N1CCC2(CC1)CCN(c1ccc(-c3ccccc3)cc1)CC2 ?
HTT ATP protect: -0.6%; ALDH1A1 inh: -4.9%; HPGD inh: -9.2%

Results for COc1ccccc1N1C(=O)CC(Nc2ccc(N3CCOCC3)cc2)C1=O (stereo not drawn) ?
HTT aggregate: 15.0%; HTT ATP protect: -11.0%; CBFb-RUNX1 inh: inconclusive; ALDH1A1 inh: inconclusive; HPGD inh: -8.4%; JMJD2E inh: inconclusive

Results for CC1=C(C(=O)Nc2cc(C)ccc2C)C(c2cccs2)NC(=S)N1 (stereo not drawn) ?
HTT aggregate: 12.6%; HTT ATP protect: 0.3%; CBFb-RUNX1 inh: 2.1%; ALDH1A1 inh: 5.62µM*; HPGD inh: -1.1%; JMJD2E inh: -5.0%

What do the screens show for `COc1cc(C2Nc3ccc4ncccc4c3C3=C2C(=O)CC(C)(C)C3)cc(OC)c1O` (stereo not drawn)?
HTT aggregate: inconclusive; HTT ATP protect: -6.0%; CBFb-RUNX1 inh: -9.9%; ALDH1A1 inh: 12.6µM*; HPGD inh: -13.1%; JMJD2E inh: 7.94µM*

What do the screens show for `Cc1ccc(NC(=O)CSc2nnc(-c3cnccn3)n2-c2ccccc2)cc1`?
HTT aggregate: 3.4%; HTT ATP protect: 9.9%; CBFb-RUNX1 inh: 2.5%; ALDH1A1 inh: 1.5%; HPGD inh: -13.1%; JMJD2E inh: 1.0%

What do the screens show for `O=Nc1ccc(O)c2ncccc12`?
HTT aggregate: -30.6%[9.22 µM]; HTT ATP protect: -12.3%[10 µM]; CBFb-RUNX1 inh: -26.3%; ALDH1A1 inh: inconclusive; JMJD2E inh: 25.1µM*

Results for COC(=O)[C@@H]1C[C@H]1[C@@H](NC(=O)c1cc(C)on1)c1ccccc1 ?
HTT ATP protect: 4.5%; CBFb-RUNX1 inh: -8.3%; ALDH1A1 inh: 2.3%; HPGD inh: -4.7%; JMJD2E inh: 12.9%

Results for CCOC(=O)C1(Cc2ccccc2)CCN(C2Cc3ccccc3C2)CC1 ?
HTT aggregate: 18.3%[9.22 µM]; HTT ATP protect: 4.9%[10 µM]; CBFb-RUNX1 inh: -6.8%; ALDH1A1 inh: -14.2%; JMJD2E inh: 8.5%

Results for CN(C)CCCSc1nc2ccccc2[nH]1 ?
HTT ATP protect: 3.7%[10 µM]; ALDH1A1 inh: 21.3%[13.5 µM]; HPGD inh: 2.4%
